Inconclusive results are not listed. Where a structure was tested more than once in an assay, its records may differ in their call. The source made the active and inactive calls. Unless noted, the call rests on the fitted dose curve; in most records, active means well fitted curve in the direction sought with a large enough effect in the repeat runs; inconclusive means weak or mixed curves; inactive means no such curve, though single readings can be large; an effect the other way counts as inactive or inconclusive.
What was measured:
[1] = qHTS assay to identify small molecule antagonists of the thyroid receptor (TR) signaling pathway - cell viability counter screen (AID 743064); further: nearly all actives have a fitted effect of over 50% in size
In short: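 In rat pituitary GH3.TRE-Luc reporter cells co-exposed to compound and 1 nM T3 for 23.5 h, cytotoxicity was assessed with CellTiter-Fluor in the same wells, read by fluorescence.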

[2] = qHTS assay to identify small molecule antagonists of the thyroid receptor (TR) signaling pathway (AID 743065); further: series mostly up to about 70 µM; nearly all actives have a fitted effect of over 55% in size
In short: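 GH3.TRE-Luc rat pituitary cells (two TREs driving luciferase) were dosed with compound, then stimulated with 1 nM T3 (final) for 23.5 h at 37 C. ONE-Glo luminescence was the read-out, with CellTiter-Fluor fluorescence as the cytotoxicity counter-screen.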

[3] = tested on: thyroid hormone receptor (rat, GH3 cells); assay: qHTS assay to identify small molecule agonists of the thyroid receptor (TR) signaling pathway (AID 743066; calls by dose curve)
[4] = target: Estrogen receptor (Homo sapiens) (UniProt P03372); assay: qHTS assay to identify small molecule antagonists of the estrogen receptor alpha (ER-alpha) signaling pathway (AID 743069; active means well fitted curve in the direction sought with a large enough effect in the signal ratio in the repeat runs, not every such curve was filed as active; the % refers to the signal ratio)
In short: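 HEK293 ER-alpha-UAS-bla GripTite cells, held overnight in 2% charcoal-stripped FBS, 5,000 cells/well, preincubated 4 h, then compound plus 17beta-estradiol for 18 h at 37C. Beta-lactamase read by LiveBLAzer B/G FRET substrate, 2 h at room temperature.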

[5] = qHTS assay to identify small molecule antagonists of the estrogen receptor alpha (ER-alpha) signaling pathway - cell viability counter screen (AID 743074; calls by dose curve;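 further: HEK293 cells carrying ER-alpha-UAS-bla reporter stimulated with 17beta-estradiol; nearly all actives have a fitted effect of over 45% in size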)
[6] = target: Estrogen receptor (Homo sapiens) (UniProt P03372); assay: qHTS assay to identify small molecule agonists of the estrogen receptor alpha (ER-alpha) signaling pathway (AID 743075; calls by dose curve)
[7] = target: Estrogen receptor (Homo sapiens) (UniProt P03372); assay: qHTS assay to identify small molecule agonists of the estrogen receptor alpha (ER-alpha) signaling pathway using the BG1 cell line (AID 743079); further: nearly all actives have a fitted effect of over 20% in size
[8] = qHTS assay to identify small molecule antagonists of the estrogen receptor alpha (ER-alpha) signaling pathway using the BG1 cell line (AID 743080; calls by dose curve;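 further: BG1 cells stimulated with 17beta-estradiol alongside compound; series mostly up to about 70 µM; nearly all actives have a fitted effect of over 25% in size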)
In short: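 BG1Luc4E2, endogenous ER-alpha, 4xERE-luc; 5 d charcoal-stripped FBS, phenol red free; 24 h plating; cpd + 17beta-estradiol 21.5 h, 37 C/5% CO2; CellTiter-Fluor viability 30 min, then ONE-Glo luciferase 30 min RT.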

[9] = qHTS assay to identify small molecule antagonists of the estrogen receptor alpha (ER-alpha) signaling pathway using the BG1 cell line - cell viability counter screen (AID 743081);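 further: compound given together with 17beta-estradiol as the ER stimulus; series mostly up to about 70 µM; nearly all actives have a fitted effect of over 45% in size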
[10] = target: Aromatase (Homo sapiens) (UniProt P11511); assay: qHTS assay to identify aromatase inhibitors (AID 743083); further: series mostly up to about 70 µM; nearly all actives have a fitted effect of over 55% in size
[11] = qHTS assay to identify aromatase inhibitors - cell viability counter screen (AID 743084);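 further: cells stimulated with testosterone during compound exposure; nearly all actives have a fitted effect of over 55% in size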
[12] = qHTS assay to identify small molecule that activate the aryl hydrocarbon receptor (AhR) signaling pathway - cell viability counter screen (AID 743086);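 further: HepG2 liver cells carrying the AhR DRE luciferase reporter; series mostly up to about 70 µM; nearly all actives have a fitted effect of over 45% in size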
In short: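 HepG2-AhR-luc (HG2L7.5c1) cells, 4000/well, treated 24 h at 37 C with compound; viability measured as CellTiter-Fluor fluorescence after 30 min in the same wells as the luciferase read.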

[13] = target: Peroxisome proliferator-activated receptor gamma (Homo sapiens) (UniProt P37231); assay: qHTS assay to identify small molecule agonists of the peroxisome proliferator-activated receptor gamma (PPARg) signaling pathway (AID 743094; active means well fitted activation curve with a large enough effect in the signal ratio in the repeat runs, not every such curve was filed as active; the % refers to the signal ratio)
In short: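 Beta-lactamase FRET fluorescence was the read-out after a 1 h room-temperature substrate step, following 17 h compound treatment at 37C of HEK293H cells expressing a UAS-driven bla reporter responsive to PPARg.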

[14] = qHTS assay to identify small molecule antagonists of the peroxisome proliferator-activated receptor gamma (PPARg) signaling pathway - cell viability counter screen (AID 743194); further: nearly all actives have a fitted effect of over 55% in size
In short: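 Cytotoxicity counter screen in PPARg-bla HEK293H cells, same wells as reporter assay. Compounds plus 50 nM rosiglitazone (final) for 17 h at 37 C, then viability read by CellTiter-Glo luminescence.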

[15] = qHTS assay for small molecule agonists of the antioxidant response element (ARE) signaling pathway (AID 743202; active means well fitted activation curve with a large enough effect in the signal ratio in the repeat runs, not every such curve was filed as active; the % refers to the signal ratio)
In short: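 ARE-bla HepG2 cells (beta-lactamase reporter under the antioxidant response element), plated 5 hours, then exposed to compounds 16 hours at 37 C. LiveBLAzer B/G FRET substrate added for 2 hours at room temperature; fluorescence intensity read.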

[16] = qHTS assay for small molecule agonists of the antioxidant response element (ARE) signaling pathway - cell viability counter screen (AID 743203; calls by dose curve; further: nearly all actives have a fitted effect of over 55% in size)
In short: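 HepG2 cells carrying ARE-driven beta-lactamase; 2,000 cells/well; 5 hrs plating; compound pinned from DMSO; 16 hrs 37C/5% CO2; CellTiter-Glo added; 30 min RT; luminescence.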

[17] = qHTS assay for small molecule activators of the heat shock response signaling pathway - cell viability counter screen (AID 743209); further: nearly all actives have a fitted effect of over 50% in size
In short: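 Luminescence from CellTiter-Glo, added after the beta-lactamase FRET read, gave the viability signal. Cells were HSE-bla HeLa treated with DMSO-dissolved compounds for 5 h at 37 C following overnight plating.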

[18] = qHTS assay for small molecule activators of the heat shock response signaling pathway (AID 743210; active means well fitted activation curve with a large enough effect in the signal ratio in the repeat runs, with a control signal flat, not every such curve was filed as active; the % refers to the signal ratio; further: series mostly up to about 63 µM)
In short: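 HSE-bla HeLa cells (beta-lactamase reporter under heat shock response elements), plated overnight, then exposed to compounds 5 h at 37 C; LiveBLAzer B/G FRET substrate added, 2.5 h at room temperature, fluorescence intensity read.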

[19] = target: Aryl hydrocarbon receptor (Homo sapiens) (UniProt P35869); assay: qHTS assay to identify small molecule that activate the aryl hydrocarbon receptor (AhR) signaling pathway (AID 743085); further: nearly all actives have a fitted effect of over 15% in size; further: potency means the concentration at half of the fitted maximal effect;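 on activation: HG2L7.5c1 human HepG2 liver cells with stably integrated DRE-driven firefly reporter; series mostly up to about 70 µM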
In short: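 AhR agonist activity is inferred from enhanced light output of a DRE-controlled firefly luciferase reporter in HepG2 cells, measured with ONE-Glo following 24 h treatment at 37C.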

[20] = target: Peroxisome proliferator-activated receptor gamma (Homo sapiens) (UniProt P37231); assay: qHTS assay to identify small molecule antagonists of the peroxisome proliferator-activated receptor gamma (PPARg) signaling pathway (AID 743191; calls by dose curve; further: series mostly up to about 63 µM; nearly all actives have a fitted effect of over 30% in size)
In short: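 GeneBLAzer PPARg UAS-bla HEK293H cells, 5 h post-plating, exposed to compounds 17 h at 37C. LiveBLAzer B/G FRET substrate added for 1 h at room temperature; beta-lactamase reporter read by fluorescence intensity.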

Measured: Potency

Aromatase (Homo sapiens), sequence (P11511 whole entry, looked up): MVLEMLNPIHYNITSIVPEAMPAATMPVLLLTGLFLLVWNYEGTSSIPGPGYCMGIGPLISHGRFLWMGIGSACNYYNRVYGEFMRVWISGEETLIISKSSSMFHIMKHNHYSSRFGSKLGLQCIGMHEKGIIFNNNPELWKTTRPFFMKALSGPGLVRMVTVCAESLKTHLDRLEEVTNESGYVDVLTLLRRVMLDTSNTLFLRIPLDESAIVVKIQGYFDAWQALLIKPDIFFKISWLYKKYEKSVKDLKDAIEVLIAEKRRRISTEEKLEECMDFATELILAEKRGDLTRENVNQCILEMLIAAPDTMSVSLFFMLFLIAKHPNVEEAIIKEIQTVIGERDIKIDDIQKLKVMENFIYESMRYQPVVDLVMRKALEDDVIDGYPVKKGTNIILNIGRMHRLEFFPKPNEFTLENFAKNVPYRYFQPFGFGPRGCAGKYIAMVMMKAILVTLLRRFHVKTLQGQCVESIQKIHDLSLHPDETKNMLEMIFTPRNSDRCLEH
Aryl hydrocarbon receptor (Homo sapiens), sequence (P35869 whole entry, looked up): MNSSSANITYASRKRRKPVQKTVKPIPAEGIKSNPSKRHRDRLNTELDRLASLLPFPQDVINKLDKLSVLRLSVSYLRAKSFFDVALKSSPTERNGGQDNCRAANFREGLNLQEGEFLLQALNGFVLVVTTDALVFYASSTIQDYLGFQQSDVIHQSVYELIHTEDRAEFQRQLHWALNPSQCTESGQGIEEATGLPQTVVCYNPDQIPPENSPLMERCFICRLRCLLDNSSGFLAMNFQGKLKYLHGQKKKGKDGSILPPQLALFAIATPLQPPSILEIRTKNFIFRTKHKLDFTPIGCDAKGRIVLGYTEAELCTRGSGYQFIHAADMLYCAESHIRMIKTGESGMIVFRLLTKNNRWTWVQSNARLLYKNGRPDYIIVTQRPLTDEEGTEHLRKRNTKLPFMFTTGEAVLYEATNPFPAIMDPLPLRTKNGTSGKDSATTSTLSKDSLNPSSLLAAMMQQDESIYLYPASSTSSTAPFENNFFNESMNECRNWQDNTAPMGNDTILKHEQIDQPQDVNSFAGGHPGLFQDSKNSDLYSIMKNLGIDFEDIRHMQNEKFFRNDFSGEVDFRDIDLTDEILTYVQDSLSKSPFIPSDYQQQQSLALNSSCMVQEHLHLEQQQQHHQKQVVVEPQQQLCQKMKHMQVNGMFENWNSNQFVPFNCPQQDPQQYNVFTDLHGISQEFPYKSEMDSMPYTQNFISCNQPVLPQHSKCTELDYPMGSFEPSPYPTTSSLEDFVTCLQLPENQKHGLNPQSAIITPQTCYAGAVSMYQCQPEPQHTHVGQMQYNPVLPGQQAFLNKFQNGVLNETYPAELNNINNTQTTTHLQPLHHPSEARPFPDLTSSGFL
Peroxisome proliferator-activated receptor gamma (Homo sapiens), sequence (P37231 whole entry, looked up): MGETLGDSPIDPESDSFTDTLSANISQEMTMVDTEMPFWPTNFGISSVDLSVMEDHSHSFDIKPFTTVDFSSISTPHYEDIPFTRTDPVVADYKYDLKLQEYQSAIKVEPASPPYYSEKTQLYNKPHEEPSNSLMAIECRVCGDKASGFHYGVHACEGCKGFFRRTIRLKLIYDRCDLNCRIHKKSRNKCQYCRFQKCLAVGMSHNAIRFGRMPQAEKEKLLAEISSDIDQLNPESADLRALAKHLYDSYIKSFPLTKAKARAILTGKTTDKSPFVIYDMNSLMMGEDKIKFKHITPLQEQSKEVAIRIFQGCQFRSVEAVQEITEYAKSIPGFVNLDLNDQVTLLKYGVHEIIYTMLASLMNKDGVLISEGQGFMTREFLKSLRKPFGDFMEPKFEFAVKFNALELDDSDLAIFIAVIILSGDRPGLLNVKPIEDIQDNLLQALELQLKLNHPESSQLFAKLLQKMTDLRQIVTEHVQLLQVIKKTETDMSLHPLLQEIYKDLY
Estrogen receptor (Homo sapiens), sequence (P03372 whole entry, looked up): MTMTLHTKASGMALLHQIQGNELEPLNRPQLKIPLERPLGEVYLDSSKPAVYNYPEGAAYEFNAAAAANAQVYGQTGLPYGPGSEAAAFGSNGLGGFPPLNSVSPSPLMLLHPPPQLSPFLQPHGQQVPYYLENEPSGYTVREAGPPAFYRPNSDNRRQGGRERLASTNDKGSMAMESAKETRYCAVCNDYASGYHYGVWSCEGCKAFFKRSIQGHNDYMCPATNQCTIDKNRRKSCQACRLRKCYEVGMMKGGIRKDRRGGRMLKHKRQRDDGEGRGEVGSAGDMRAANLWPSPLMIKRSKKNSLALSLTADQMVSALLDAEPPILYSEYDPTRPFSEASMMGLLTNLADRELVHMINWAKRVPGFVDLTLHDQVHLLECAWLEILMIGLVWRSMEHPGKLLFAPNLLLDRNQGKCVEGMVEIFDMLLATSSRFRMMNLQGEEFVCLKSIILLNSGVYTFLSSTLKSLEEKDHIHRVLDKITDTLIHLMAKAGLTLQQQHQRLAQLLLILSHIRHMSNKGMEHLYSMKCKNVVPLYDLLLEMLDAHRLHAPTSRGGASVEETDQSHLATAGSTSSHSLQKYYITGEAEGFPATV

CCCCCCCCCCCCOCC1CO1 (stereo not given)
not listed: [19] | [20]
inactive: all other assays above

Cn1c([N+](=O)[O-])cnc1COC(N)=O
not listed: [16] | [19] | [20]
inactive: all other assays above

CCCCOCCO
inactive: all assays above

CCC(C)C=O (stereo not given)
not listed: [19] | [20]
inactive: all other assays above

CCCCOCCOCCOC(=O)CCCCC(=O)OCCOCCOCCCC
inactive: all assays above

OC[C@@H](O)[C@H](O)[C@H](O)[C@@H](O)CO
not listed: [20]
inactive: all other assays above

CCCCCCCCC
not listed: [20]
inactive: all other assays above

CC[Si](OC(C)=O)(OC(C)=O)OC(C)=O
not listed: [16] | [19]
inactive: all other assays above

C=C(C)C(=O)OCCCCCC
not listed: [16] | [19] | [20]
inactive: all other assays above

CS(=O)(=O)c1ccc([C@@H](O)[C@@H](CO)NC(=O)C(Cl)Cl)cc1
not listed: [16] | [19] | [20]
inactive: all other assays above

COC(=O)c1ccc(C(=O)OC)cc1
not listed: [16] | [18]
inactive: all other assays above

CC(=O)Nc1ccc(C(=O)O)cc1
not listed: [20]
inactive: all other assays above

O=Nc1ccc(O)cc1
53.2 µM (active) and inactive: [19]
not listed: [16] | [20]
inactive: all other assays above

CC1Cc2ccccc2N1NC(=O)c1ccc(Cl)c(S(N)(=O)=O)c1 (stereo not given)
not listed: [18] | [19] | [20]
inactive: all other assays above

From PubChem BioAssay (Tox21)
